Screening results (PubChem)
MITF act: activators of MITF-driven TRPM1 promoter activity in SK-MEL-5 cells. activation, % at 12.5 µM. AID 588334. hit rate 0.75% among 300,000. SK-MEL-5 TRPM1-promoter luciferase, 24 h; % of positive control, neutral wells = 0;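 active = mean activation of at least 80% with every replicate also reaching 80%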;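 also: 0% = neutral control wells and 100% = parthenolide positive control wells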
esBAF inh: inhibitors of esBAF chromatin remodeling in mouse ES cells. Bmi1-luciferase knock-in reporter, 24 h; 100% = twice the neutral-well signal. reporter increase, % at 12.5 µM. hit rate 2% among 350,000. AID 602393; in the data active = activation above about 40%;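 also: 0% = median of the plate's neutral control wells and 100% = double that signal; a rise in the Bmi1 reporter signal indicates esBAF inhibition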
FGF22 binding-1: FGF22 (human) thermal shift binding; hit rate 1.5% among 340,000; activity (Tm shift, normalised), % at 9.99 µM; recombinant FGF22 thermal shift, SYPRO orange fluorescence; percent of sucrose octasulfate shift, DMSO zero;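 active = mean Tm shift, scaled 0 neutral to 100 positive control, at about 1.3% or above, every replicate too, limit read from the data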
Target sequence (Q9HCT0 whole entry, looked up): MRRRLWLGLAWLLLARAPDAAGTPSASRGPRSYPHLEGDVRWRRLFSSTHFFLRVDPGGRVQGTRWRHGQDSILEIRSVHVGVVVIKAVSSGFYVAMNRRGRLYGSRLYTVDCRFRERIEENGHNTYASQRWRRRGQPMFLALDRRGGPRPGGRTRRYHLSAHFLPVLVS
Wnt bcat act: activators of Wnt/beta-catenin signaling; AID 743398; Wnt/beta-catenin reporter cell assay, activator, plate reader; hit rate 1.2% among 300,000; activation, % at 9.35 µM; in the data active = activation above about 30%, passing the limit was not always enough;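 also: 0% = neutral control wells and 100% = positive control wells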
SMARCA2 activ: activators of SMARCA2 function. MG213 cells, MMTV-luciferase reporter, dexamethasone, overnight. activation, % at 9.1 µM. hit rate 1% among 370,000. AID 652017; in the data active = activation above about 7.8%;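 also: 0% = vehicle wells and 100% = reference activator wells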
AF4-AF9 inh: MLL-AF4/AF9 protein interaction inhibition; hit rate 0.47% among 350,000; AlphaScreen, biotin-AF4 peptide binding to FLAG-AF9; P42568; AID 651704; inhibition, % at 10 µM;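 active = every replicate reaching a set inhibition limit, whatever the replicate mean, cut at about 25% in these data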;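 also: 0% = plate neutral control median and 100% = total signal loss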
FGF22 binding-2: binders of human FGF22 by thermal shift; shares compounds with FGF22 binding-1; recombinant FGF22 thermal shift, SYPRO orange fluorescence; thermal shift activity, °C (ΔTm) at 38 µM; hit rate 2% among 1,000;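 active = fitted rise in melting shift crosses a set limit at or below the top valid dose tested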
SYPRO no-protein: compound-only SYPRO artifact for FGF22 binders | hit rate 2% among 1,000 | shares compounds with FGF22 binding-1 | compound-only SYPRO orange thermal shift counter-screen, no protein | AC50, µM (doses to about 38 µM) | AID 743019;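 active = rising signal whose fitted curve reaches the 0.54 level within the top valid dose, showing a melting point, actives reach about 13 µM in these data; inactive = the rest, including activity in the opposite direction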; also: value is where the raw curve crosses a fixed level and not half-maximal
Starred values were filed as active, the others as inactive; i = inactive; ? = inconclusive; . = not tested or not shown; [ ] = dose if it differs, or a comment. Most compounds without a hit are left out; they make up all but 4.3% or so of the library.

SMILES | MITF act | esBAF inh | FGF22 binding-1 | Wnt bcat act | SMARCA2 activ | AF4-AF9 inh | FGF22 binding-2 | SYPRO no-protein
Cc1cc(NC(=O)Nc2ccc(F)cc2)no1 | 18.7 | 18.9 | . | . | 1.4 | . | . | .
O=C(N/N=C/c1c[nH]c2ccccc12)C1CC1c1ccccc1 (stereo not drawn) | -9.2 | . | 1.5* | -0.5 | -6.0 | -13.7 | 0.036 | i
C[C@@H]1CN([C@@H](C)CO)C(=O)Cc2cc(NC(=O)C3CC3)ccc2O[C@H]1CN(C)Cc1ccc(Cl)c(Cl)c1 | . | 5.9 | 3.1* | . | . | 6.8 | -0.003 | i
COc1ccccc1CNC(=O)C[C@H]1CC[C@@H]2[C@H](COC[C@H](O)CN2C(=O)Nc2ccc(Cl)cc2)O1 | . | 43.2* | 17.0* | . | . | 0.9 | -0.099 | i
C=C(C1=CCN(S(=O)(=O)C(C)(C)C)[C@H]1CCO)c1ccccc1 | 10.5 | -8.4 | 15.3* | -0.3 | 3.7 | -1.5 | 0.047 | i
COc1ccc(OCCOC(=O)Nc2ccccc2)cc1 | -0.2 | 17.6 | . | . | 0.4 | . | . | .
C/C=C/c1ccc2c(c1)O[C@@H](CN(C)Cc1ccc(C(=O)O)cc1)[C@@H](C)CN([C@H](C)CO)S2(=O)=O | . | 4.0 | -0.3 | . | . | -3.5 | . | .
O=C(C1CCCC1)N1CC2(C1)[C@H](c1ccccc1)[C@@H](CO)N2CC1CC1 | . | . | 1.6* | . | . | -0.9 | 0.056[42 µM] | i
CN1CCN(C(=O)C[C@H]2C=C[C@H](NC(=O)c3ccc4c(c3)OCO4)[C@H](CO)O2)CC1 | . | 2.3 | 1.5* | . | . | -10.2 | 0.042[42 µM] | i
O=C(Nc1ccc(S(=O)(=O)NCc2ccccc2)cc1)c1ccccc1[N+](=O)[O-] | 9.9 | . | 2.4* | -1.6 | -3.9 | 1.3 | 0.029 | i
Cc1ccc(-c2nc3ccc(Cl)cn3c2Cc2ccsc2)cc1 | . | 28.9 | 0.1 | ? | -0.5 | 3.6 | . | .
O=C(C[C@@H]1CC[C@@H]2[C@H](COC[C@@H](O)CN2S(=O)(=O)c2cccc(F)c2)O1)Nc1ccc(-c2ccccc2)cc1 | . | -3.3 | 1.8* | . | . | 0.6 | 0.07[42 µM] | i
CN1/C(=C\C(=O)c2cccc([N+](=O)[O-])c2)Sc2ccccc21 | 18.7 | 74.7* | 2.2* | 20.9 | 6.2 | -5.1 | 0.013 | i
CC1(C(=O)NS(=O)(=O)c2ccc(Cl)cc2)CCN1C(=O)Cc1ccc(Cl)cc1Cl (stereo not drawn) | . | 0.7 | 1.5* | 0.2 | -1.9 | -4.0 | 0.157 | i
C[C@@H]1CN([C@H](C)CO)C(=O)Cc2cc(NS(C)(=O)=O)ccc2O[C@@H]1CN(C)Cc1ccc(C(=O)O)cc1 | . | 5.4 | 39.1* | . | . | -4.1 | 0.04[42 µM] | i
CCCNC(=O)C[C@@H]1C[C@@H]2c3cc(NS(=O)(=O)c4ccccc4)ccc3O[C@@H]2[C@@H](CO)O1 | . | -2.2 | 0.1 | . | . | . | . | .
CCOc1ccc(N2C(=O)C(CC(=O)Nc3ccccc3)N(Cc3ccccn3)C2=S)cc1 (stereo not drawn) | -4.1 | 15.4 | 1.5* | -2.8 | -1.6 | 1.9 | 0.577 | i
CNC[C@H]1Oc2ncc(-c3ccccc3F)cc2C(=O)N([C@@H](C)CO)C[C@H]1C | . | -0.6 | . | . | . | -1.5 | . | .
C/C=C/c1ccc2c(c1)O[C@@H](CN(C)Cc1ccncc1)[C@@H](C)CN([C@@H](C)CO)S2(=O)=O | . | -5.7 | 1.6* | . | . | 2.3 | 0.188[42 µM] | i
Cc1nn(CCOc2ccccc2Cl)c(C)c1[N+](=O)[O-] | 6.8 | 3.3 | 1.7* | -1.9 | 3.6 | 1.0 | -0.008 | i
CCOC(=O)[C@]12CCCCC/C=C\1N(CCc1ccc(Cl)cc1)C(=O)[C@H]2CC(=O)NCC1CCCCC1 | . | . | . | . | 0.3 | . | . | .
O=C(NC1CCCC1)c1cc2c(ccc3ccccc32)o1 | 53.1 | . | . | . | 7.5 | . | . | .
O=C(c1ccncc1)N1C[C@H]2[C@@H](c3ccccc31)[C@@H](CO)N2Cc1ccc(F)cc1 | . | 2.5 | 0.1 | . | . | 0.2 | . | .
CCC(=O)N1CC2(C1)[C@H](c1ccccc1)[C@H](CO)N2S(=O)(=O)Cc1ccccc1 | . | . | 15.8* | . | . | 1.9 | -0.015 | i
COc1cc(C(=O)NC(=S)Nc2ccccc2[N+](=O)[O-])cc(OC)c1OC | -5.0 | . | 1.8* | -1.0 | 0.1 | 1.5 | 0.128 | i
C[C@@H]1CCCCO[C@@H](CN(C)C)[C@@H](C)CN([C@H](C)CO)C(=O)c2cc(NS(=O)(=O)c3cn(C)cn3)ccc2O1 | . | . | 0.5 | . | . | -5.1 | . | .
O=C(Nc1cccc(S(=O)(=O)N2CCCCC2)c1)C1=NN(c2ccccc2)C(=O)CC1 | -37.2 | 6.2 | 1.9* | -1.5 | 0.4 | 4.5 | -0.096 | i
COc1ccc(CC(NC(C)=O)C(=O)NC2CCN(c3c4c(nc5ncnn35)CCC4)CC2)cc1 (stereo not drawn) | . | -4.3 | . | . | -1.0 | . | . | .
COc1ccc(CNC(=O)c2cccc(N3CCCC3=O)c2)cc1 | -5.7 | 0.1 | . | -5.3 | -3.4 | . | . | .
CCCCN(C(=O)CCC(=O)Nc1cc(C)on1)C(C(=O)NC(C)(C)C)c1ccccc1Cl (stereo not drawn) | -1.2 | -4.3 | 0.1 | -1.7 | 0.9 | -0.4 | . | .
